Laboratory results taken from the OligoGym collection.
Also: reference of the scale not given here.

What follows are sequences tested against KRTAP10-10 (assay: pooled miR-30 sensor sort-seq; sequence = guide strand). Conditions: shRNA.
Sequence TGCAGGAGCTGGTGTAGCCTGA has a sensor-assay potency score (higher = more potent) of -0.876.
AAGACTCGGAGCAGGTAGGCAC gave a sensor-assay potency score (higher = more potent) of -0.677.
TTACAGACGGGCACGCAGCAGA showed a sensor-assay potency score (higher = more potent) of -0.719.
With TTGTTACAGACGGGCACGCAGC the sensor-assay potency score (higher = more potent) was -1.52.
TGGTAGCATGGGGTTGTGCAGG showed a sensor-assay potency score (higher = more potent) of -1.66.
In the case of TGGGCAGTCGACTACCCGCCAA, the sensor-assay potency score (higher = more potent) is reported as -1.3.
TAGGCACGAAGCACACAGGCTT showed a sensor-assay potency score (higher = more potent) of 0.129.
AAGCACACAGGCTTGTTACAGA gave a sensor-assay potency score (higher = more potent) of -0.517.
TAGACTGCTGGTAGCATGGGGT gave a sensor-assay potency score (higher = more potent) of -0.566.
Sequence TTAGTTCTGCAGAACTTGGGTC has a sensor-assay potency score (higher = more potent) of 0.494.
TAGCAGACGGACTTAGAGCAGA gave a sensor-assay potency score (higher = more potent) of -0.81.
Sequence TAGCATGGGGTTGTGCAGGAGC has a sensor-assay potency score (higher = more potent) of -0.83.

What follows are sequences tested against KRTAP10-2 in the same assay as above. Conditions: shRNA.
Work on AGCATGAAGAGGATGACTCAGA yielded a sensor-assay potency score (higher = more potent) of -1.89.
With TGGGCACGCAGCACACAGCTTT the sensor-assay potency score (higher = more potent) was -1.18.
Sequence TGGCCTGAGGAAAAGCTGCAGG has a sensor-assay potency score (higher = more potent) of -1.08.
With TTGCAGCAGACGGACACACAGC the sensor-assay potency score (higher = more potent) was -1.17.
In the case of AAGAGGATGACTCAGAGCAGGT, the sensor-assay potency score (higher = more potent) is reported as -1.29.
In the case of AGCAGGACTGCTGACACGGGGA, the sensor-assay potency score (higher = more potent) is reported as -1.24.
In the case of AACAGGTACACAGCAGATGGAC, the sensor-assay potency score (higher = more potent) is reported as -1.3.
ACACAGCAGATGGACTTGCAGC showed a sensor-assay potency score (higher = more potent) of -1.45.
For TACACAGCAGATGGACTTGCAG, the sensor-assay potency score (higher = more potent) was -0.914.
TAGACTGCTGGCAGCACGGAGA was tested, and the sensor-assay potency score (higher = more potent) was -0.939.
Sequence CAGCACACAGCTTTGCAGCAGA has a sensor-assay potency score (higher = more potent) of -2.3.
TTGGTGCAGGCGCTGGAGCAGA gave a sensor-assay potency score (higher = more potent) of -1.45.

The sequences below were run against KRTAP13-1 in the same assay as above. Conditions: shRNA.
TCCAACGCCATAGCCCAGGGAA showed a sensor-assay potency score (higher = more potent) of -1.31.
TAACCCAGGGATCTGAAGCCAC gave a sensor-assay potency score (higher = more potent) of -0.898.
In the case of TGGTCTGTAGCAAGAAGACTGG, the sensor-assay potency score (higher = more potent) is reported as -0.92.
TTGGTCTGTAGCAAGAAGACTG gave a sensor-assay potency score (higher = more potent) of -0.458.
Work on TAGCAAGAAGACTGGCAGCTCC yielded a sensor-assay potency score (higher = more potent) of -0.434.
For TCCACATAGGATGTCTGGCAGC, the sensor-assay potency score (higher = more potent) was -1.92.
TCTGTAGCAAGAAGACTGGCAG gave a sensor-assay potency score (higher = more potent) of 0.163.
TAGAATAAGAGGCTAATTCTTT showed a sensor-assay potency score (higher = more potent) of -0.634.
In the case of TAGGAAAAGCCACAGGAGGAGG, the sensor-assay potency score (higher = more potent) is reported as -1.49.
TAGACCTGGTTGCTGGGGTAGG was tested, and the sensor-assay potency score (higher = more potent) was -1.13.
ACATAGGATGTCTGGCAGCTGG was tested, and the sensor-assay potency score (higher = more potent) was -1.73.

These sequences were tested against KRTAP13-2 in the same assay as above. Conditions: shRNA.
In the case of TAAGTCGTCTTGCAAGGACTGC, the sensor-assay potency score (higher = more potent) is reported as -0.646.
TAGAGACCCAGAGTAAGTCGTC showed a sensor-assay potency score (higher = more potent) of 0.623.
Work on TAACCCAGGGATCTGACACCAC yielded a sensor-assay potency score (higher = more potent) of -0.823.
For AGGTAGTCACCACAGGAGCGGG, the sensor-assay potency score (higher = more potent) was -1.51.
